Results as given in PubChem BioAssay (NCATS).
Results filed as inconclusive are left out. The source made the active and inactive calls. Unless noted, calls follow the shape of the dose curve; as a rule, active = well fitted inhibition curve with a large enough effect; inconclusive = small, poorly fitted or top-dose-only effect; inactive = flat fitted curve, though single readings scatter.

What was measured:
[1] = qHTS drug screen for cell cycle checkpoint inhibitors in PARPi-resistant BRCA-mutant ovarian cancer cell lines. (AID 1963452; calls by dose curve); details: PEO1/OlaR viability, CellTiter-Glo luminescence, 96 h, stronger effect = lower value
How it was run: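 PEO1, PEO4 and PEO1/OlaR ovarian cancer cells, 600 per well, exposed 96 h at 37C to a dilution series. Viability read by CellTiter-Glo luminescence, normalized to DMSO and empty wells; activity summarized as Z-AUC.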

[2] = qHTS profiling for inhibitors of Plasmodium falciparum proliferation (AID 504749); also: nearly all actives have a fitted effect of over 60% in size; also: potency is read from the fitted curve at half-maximal effect;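 as to activity, negative = inhibition: 0% = DMSO vehicle and full inhibition = artemisinin control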; details: P. falciparum in erythrocytes, SYBR Green DNA, 72 h
How it was run: (§1)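 SYBR Green fluorescence of parasite DNA, read after lysis and overnight dark incubation, measured growth over 72 h in erythrocyte culture at 0.3% parasitemia and 2.5% hematocrit. Data normalised to DMSO and 0.29 uM artemisinin, with plate-drift correction.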

3D7 = test: as above; details: P. falciparum in erythrocytes, SYBR Green DNA, 72 h; series mostly up to 28.7 µM
How it was run: as §1

7G8 = test: as above; details: P. falciparum in erythrocytes, SYBR Green DNA, 72 h; series mostly up to 28.7 µM
How it was run: as §1

AA1029 = test: as above; details: P. falciparum in erythrocytes, SYBR Green DNA, 72 h; series mostly up to 28.7 µM
How it was run: as §1

AS120 = test: as above; details: P. falciparum in erythrocytes, SYBR Green DNA, 72 h; series mostly up to 28.7 µM
How it was run: as §1

ATS189 = test: as above; details: P. falciparum in erythrocytes, SYBR Green DNA, 72 h; series mostly up to 28.7 µM
How it was run: as §1

ATS95 = test: as above; details: P. falciparum in erythrocytes, SYBR Green DNA, 72 h; series mostly up to 28.7 µM
How it was run: as §1

C2A = test: as above; details: P. falciparum in erythrocytes, SYBR Green DNA, 72 h; series mostly up to 28.7 µM
How it was run: as §1

CP185 = test: as above; details: P. falciparum in erythrocytes, SYBR Green DNA, 72 h; series mostly up to 28.7 µM
How it was run: as §1

CP191 = test: as above; details: P. falciparum in erythrocytes, SYBR Green DNA, 72 h; series mostly up to 28.7 µM
How it was run: as §1

CP192 = test: as above; details: P. falciparum in erythrocytes, SYBR Green DNA, 72 h; series mostly up to 28.7 µM
How it was run: as §1

[3] = qHTS for identification of novel therapeutic agents for treatment of microphthalmiaassociated transcription factor (MiT) renal cell carcinoma (RCC) (AID 1963991); details: CellTiter-Glo, 48 h, stronger effect = lower value
How it was run: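 Three TFE3-fusion RCC lines (UOK109, UOK124, UOK145), 500 cells/well in complete medium, were treated with MIPE 4.0 compounds for 48 hours at 37 C. Viability was by CellTiter-Glo luminescence, normalized to DMSO (100%) and empty wells (0%); curves fitted over 11 concentrations.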

[4] = measured here: PEO1 parental Z-AUC
[5] = at 28.7 µM (top of the series), parasite line A
[6] = at 28.7 µM (top of the series), parasite line B
[7] = TFE3-RCC UOK109 viability, measured here: UOK109 Z-AUC
[8] = TFE3-RCC viability, measured here: UOK124 Z-AUC
[9] = TFE3-RCC viability, measured here: UOK145 Z-AUC

Nc1nnc(-c2cccc(Cl)c2Cl)c(N)n1
0.453: Z-AUC ([1]; measured here: PEO4 Z-AUC)
0.568: Z-AUC [1, 4]
inactive: Z-AUC [1] -0.438 | activity, negative = inhibition [2, 5] -17% | activity, negative = inhibition [2, 6] -20% | Potency (3D7) | Potency (7G8) | Potency (AA1029) | Potency (AS120) | Potency (ATS189) | Potency (ATS95) | Potency (C2A) | Potency (CP185) | Potency (CP191) | Potency (CP192)

COc1ccc2[nH]cc(CCNC(C)=O)c2c1
1.13: Z-AUC ([1]; measured here: PEO4 Z-AUC)
1.56: Z-AUC [1, 4]
inactive: Z-AUC [1] 1.13 | activity, negative = inhibition [2, 5] 6.49% | activity, negative = inhibition [2, 6] 12.1% | Potency (3D7) | Potency (7G8) | Potency (AA1029) | Potency (AS120) | Potency (ATS189) | Potency (ATS95) | Potency (C2A) | Potency (CP185) | Potency (CP191) | Potency (CP192)

CCOC(=O)Nc1ccc(NCc2ccc(F)cc2)nc1N
-0.051: Z-AUC ([1]; measured here: PEO4 Z-AUC)
0.938: z-score [3, 8]
-0.223: Z-AUC [1, 4]
active: Potency ([2]; parasite line A) 7.94 µM | Potency ([2]; parasite line B) 12.6 µM | Potency (3D7) 7.94 µM | Potency (7G8) 10 µM | Potency (AA1029) 11.2 µM | Potency (AS120) 12.6 µM | Potency (ATS189) 10 µM | Potency (CP191) 11.2 µM
0.955: z-score [3, 7]
0.317: z-score [3, 9]
inactive: Z-AUC [1] -0.444

N[C@@H](Cc1c[nH]c2ccc(O)cc12)C(=O)O
-0.312: Z-AUC [1, 4]
0.556: z-score [3, 9]
0.236: z-score [3, 7]
0.415: z-score [3, 8]
-0.162: Z-AUC ([1]; measured here: PEO4 Z-AUC)
inactive: Z-AUC [1] -0.189 | activity, negative = inhibition [2, 5] 15.9% | activity, negative = inhibition [2, 6] 15.8% | Potency (3D7) | Potency (7G8) | Potency (AA1029) | Potency (AS120) | Potency (ATS189) | Potency (ATS95) | Potency (C2A) | Potency (CP185) | Potency (CP191) | Potency (CP192)

Clc1ccc2nsnc2c1NC1=NCCN1
1.24: Z-AUC ([1]; measured here: PEO4 Z-AUC)
inactive: Z-AUC [1] 1.68 | activity, negative = inhibition [2, 5] 6.78% | activity, negative = inhibition [2, 6] -11.1% | Potency (3D7) | Potency (7G8) | Potency (AA1029) | Potency (AS120) | Potency (ATS189) | Potency (ATS95) | Potency (C2A) | Potency (CP185) | Potency (CP191) | Potency (CP192)
1.11: Z-AUC [1, 4]

CCCNCC(O)COc1ccccc1C(=O)CCc1ccccc1 (centres undefined)
0.498: Z-AUC [1, 4]
active: Potency ([2]; parasite line A) 1 µM | Potency ([2]; parasite line B) 0.355 µM | Potency (3D7) 2 µM | Potency (7G8) 0.251 µM | Potency (AA1029) 0.631 µM | Potency (AS120) 0.316 µM | Potency (ATS189) 0.891 µM | Potency (ATS95) 0.631 µM | Potency (C2A) 1.78 µM | Potency (CP185) 1.26 µM | Potency (CP191) 1.26 µM | Potency (CP192) 2.13 µM
inactive: Z-AUC [1] 0.52
0.0881: Z-AUC ([1]; measured here: PEO4 Z-AUC)

CCOC(=O)C(C)(C)Oc1ccc(Cl)cc1
0.606: z-score [3, 9]
0.762: Z-AUC ([1]; measured here: PEO4 Z-AUC)
inactive: Z-AUC [1] 0.714 | activity, negative = inhibition [2, 5] 5.66% | activity, negative = inhibition [2, 6] 12.1% | Potency (3D7) | Potency (7G8) | Potency (AA1029) | Potency (AS120) | Potency (ATS189) | Potency (ATS95) | Potency (C2A) | Potency (CP185) | Potency (CP191) | Potency (CP192)
0.307: z-score [3, 8]
-1.29: z-score [3, 7]
0.586: Z-AUC [1, 4]

CN(C)c1nc(N(C)C)nc(N(C)C)n1
0.778: Z-AUC [1, 4]
0.807: Z-AUC ([1]; measured here: PEO4 Z-AUC)
inactive: Z-AUC [1] 1.32 | activity, negative = inhibition ([2]; at 12.8 µM (top of the series), parasite line A) 7.93% | activity, negative = inhibition ([2]; at 12.8 µM (top of the series), parasite line B) -1.03% | Potency (3D7) | Potency (7G8) | Potency (AA1029) | Potency (AS120) | Potency (ATS189) | Potency (ATS95) | Potency (C2A) | Potency (CP185) | Potency (CP191) | Potency (CP192)

COc1ccc(CCN(C)CCCC(C#N)(c2ccc(OC)c(OC)c2)C(C)C)cc1OC (centres undefined)
inactive: Z-AUC [1] 0.76 | activity, negative = inhibition [2, 5] 7.01% | activity, negative = inhibition [2, 6] 8.01% | Potency (3D7) | Potency (AS120) | Potency (ATS189) | Potency (ATS95) | Potency (C2A) | Potency (CP185) | Potency (CP191) | Potency (CP192)
0.393: z-score [3, 8]
0.327: z-score [3, 9]
0.721: Z-AUC [1, 4]
1.08: Z-AUC ([1]; measured here: PEO4 Z-AUC)
0.794: z-score [3, 7]

CC(C)NCC(O)COc1ccc(CCOCC2CC2)cc1 (centres undefined)
active: Potency (7G8) 11.2 µM
inactive: Z-AUC [1] 1.3 | activity, negative = inhibition [2, 5] 13.9% | activity, negative = inhibition [2, 6] -3.18% | Potency (3D7) | Potency (AA1029) | Potency (AS120) | Potency (ATS95) | Potency (C2A) | Potency (CP185) | Potency (CP192)
0.99: Z-AUC [1, 4]
1.01: Z-AUC ([1]; measured here: PEO4 Z-AUC)

Cn1c(=O)c2[nH]cnc2n(C)c1=O
0.72: Z-AUC [1, 4]
0.784: Z-AUC ([1]; measured here: PEO4 Z-AUC)
0.63: z-score [3, 9]
inactive: Z-AUC [1] 0.347 | activity, negative = inhibition [2, 5] 0.326% | activity, negative = inhibition [2, 6] 0.99% | Potency (3D7) | Potency (7G8) | Potency (AA1029) | Potency (AS120) | Potency (ATS189) | Potency (ATS95) | Potency (C2A) | Potency (CP185) | Potency (CP191) | Potency (CP192)
0.242: z-score [3, 8]
1.09: z-score [3, 7]

OCCN1CCN(CCCN2c3ccccc3Sc3ccc(C(F)(F)F)cc32)CC1
0.195: Z-AUC ([1]; measured here: PEO4 Z-AUC)
0.459: Z-AUC [1, 4]
inactive: Z-AUC [1] 0.453
active: Potency ([2]; parasite line A) 7.08 µM | Potency ([2]; parasite line B) 10 µM | Potency (3D7) 7.08 µM | Potency (7G8) 3.16 µM | Potency (AA1029) 12.6 µM | Potency (AS120) 10 µM | Potency (ATS189) 8.91 µM | Potency (ATS95) 11.2 µM | Potency (C2A) 12.6 µM | Potency (CP185) 11.2 µM | Potency (CP191) 7.94 µM

NC12CC3CC(CC(C3)C1)C2
inactive: Z-AUC [1] 0.0042 | activity, negative = inhibition [2, 5] 8.47% | activity, negative = inhibition [2, 6] 14.2% | Potency (3D7) | Potency (AA1029) | Potency (AS120) | Potency (ATS189) | Potency (ATS95) | Potency (C2A) | Potency (CP185) | Potency (CP191) | Potency (CP192)
0.463: Z-AUC ([1]; measured here: PEO4 Z-AUC)
0.0418: Z-AUC [1, 4]

CC(C)C(=O)Nc1ccc([N+](=O)[O-])c(C(F)(F)F)c1
0.418: Z-AUC ([1]; measured here: PEO4 Z-AUC)
inactive: Z-AUC [1] -1.15 | activity, negative = inhibition [2, 5] 5.81% | activity, negative = inhibition [2, 6] 10.3% | Potency (3D7) | Potency (AA1029) | Potency (AS120) | Potency (ATS189) | Potency (ATS95) | Potency (C2A) | Potency (CP185) | Potency (CP191) | Potency (CP192)
-0.423: Z-AUC [1, 4]
